{
  "source": "paper PMC4336329",
  "about": "(PLoS ONE, 2015)",
  "note": "Hit rate of the full screen: of about 310,000 compounds, about 14,000 (4.5%) showed an effect of 50% or more. Effects have a minus sign here. This excerpt belongs to a sample that is enriched for strong results.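 Further: peak tail current of the secondary pulse compared with the same well before compound.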",
  "data": [
    {"target": "human ether-à-go-go-related gene (hERG) potassium channel (human, UniProt Q12809)", "sequence (Q12809 whole entry, looked up)": "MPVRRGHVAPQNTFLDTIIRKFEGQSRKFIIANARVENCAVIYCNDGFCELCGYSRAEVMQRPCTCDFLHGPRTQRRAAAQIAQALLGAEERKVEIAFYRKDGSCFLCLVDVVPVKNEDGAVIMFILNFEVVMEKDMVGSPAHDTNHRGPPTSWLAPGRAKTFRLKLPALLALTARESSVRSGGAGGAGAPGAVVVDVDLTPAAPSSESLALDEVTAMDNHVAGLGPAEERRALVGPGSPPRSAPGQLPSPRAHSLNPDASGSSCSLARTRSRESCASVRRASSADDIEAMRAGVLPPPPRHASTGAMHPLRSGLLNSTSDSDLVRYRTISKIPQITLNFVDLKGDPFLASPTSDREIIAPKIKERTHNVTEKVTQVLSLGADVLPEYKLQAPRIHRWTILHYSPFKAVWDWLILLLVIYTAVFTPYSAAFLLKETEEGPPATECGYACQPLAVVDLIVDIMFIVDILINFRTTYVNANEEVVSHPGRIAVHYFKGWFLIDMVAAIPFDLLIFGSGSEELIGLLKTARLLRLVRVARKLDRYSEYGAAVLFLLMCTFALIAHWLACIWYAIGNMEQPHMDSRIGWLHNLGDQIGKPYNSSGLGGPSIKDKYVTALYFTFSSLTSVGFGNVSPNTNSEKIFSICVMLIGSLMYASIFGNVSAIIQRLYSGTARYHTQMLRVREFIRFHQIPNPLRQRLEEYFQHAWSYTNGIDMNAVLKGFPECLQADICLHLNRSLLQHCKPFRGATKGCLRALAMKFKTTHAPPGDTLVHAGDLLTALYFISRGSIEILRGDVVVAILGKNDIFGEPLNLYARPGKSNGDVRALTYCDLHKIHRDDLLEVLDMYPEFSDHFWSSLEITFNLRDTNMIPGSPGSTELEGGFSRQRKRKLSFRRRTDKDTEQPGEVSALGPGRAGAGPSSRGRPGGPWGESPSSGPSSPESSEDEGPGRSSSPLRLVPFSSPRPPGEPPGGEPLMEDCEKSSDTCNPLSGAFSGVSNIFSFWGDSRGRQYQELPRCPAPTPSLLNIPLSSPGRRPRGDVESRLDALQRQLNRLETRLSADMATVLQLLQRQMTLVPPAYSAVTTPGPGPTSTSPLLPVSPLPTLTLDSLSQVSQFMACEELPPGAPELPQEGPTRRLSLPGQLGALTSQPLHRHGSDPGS", "assay": "primary screen, population patch clamp on CHO cells stably expressing hERG; higher = less effect of the substance", "units": {"hERG current change (%, negative = inhibition) at 10uM": "%"}, "values": [
      {"smiles": "CC(NCC#Cc1ccccc1)C(O)c1ccccc1.Cl", "note": "(stereo not drawn)", "hERG current change (%, negative = inhibition) at 10uM": -1.67},
      {"smiles": "O=C(c1ccc2c(c1)OCO2)C1CCCN(Cc2cn[nH]c2-c2cccc(F)c2)C1", "note": "(stereo not drawn)", "hERG current change (%, negative = inhibition) at 10uM": -78.1},
      {"smiles": "O=C(CCCc1nc(-c2ccccc2Cl)no1)NCc1cccnc1", "hERG current change (%, negative = inhibition) at 10uM": -2.1},
      {"smiles": "Cc1ccc2c(CN3CCOCC3)cc(=O)oc2c1C", "hERG current change (%, negative = inhibition) at 10uM": 0.23},
      {"smiles": "Cc1noc(C)c1C(=O)Nc1ccc(-c2nnc3n2CCCCC3)cc1", "hERG current change (%, negative = inhibition) at 10uM": 5.46},
      {"smiles": "COc1cc(OC)cc(-c2nnc(SCC(=O)N3c4ccccc4Sc4ccccc43)o2)c1", "hERG current change (%, negative = inhibition) at 10uM": 15.3},
      {"smiles": "CC(/C=N/NC(=O)Cn1cnc2c1c(=O)n(C)c(=O)n2C)=C\\c1ccco1", "hERG current change (%, negative = inhibition) at 10uM": -10.2},
      {"smiles": "Cc1cc(OC(C)C(=O)NCCN2CCOCC2)c2c(C)c(C)c(=O)oc2c1", "note": "(stereo not drawn)", "hERG current change (%, negative = inhibition) at 10uM": 9.89},
      {"smiles": "O=C(NCCc1nnc2ccc(NCc3ccccc3Cl)nn12)c1ccccc1", "hERG current change (%, negative = inhibition) at 10uM": 10.4},
      {"smiles": "Cc1cccc(C(=O)NC2CCN(CC(=O)Nc3ccc4c(c3)OCO4)CC2)c1", "hERG current change (%, negative = inhibition) at 10uM": -57.7},
      {"smiles": "O=C(c1ccc(Cl)cc1)C1CCN(C(=O)NC2CCCCC2)CC1", "hERG current change (%, negative = inhibition) at 10uM": -6.29},
      {"smiles": "FC(F)(F)c1ccc2c(c1)nnn2C1CCN(Cc2nnnn2Cc2ccccc2)CC1", "hERG current change (%, negative = inhibition) at 10uM": -50.9},
      {"smiles": "COc1ccc(NC(=O)C2CCN(S(=O)(=O)c3ccc4[nH]c(=O)oc4c3)CC2)c(OC)c1", "hERG current change (%, negative = inhibition) at 10uM": 3.47},
      {"smiles": "O=C(Nc1ncnc2sc3c(c12)CCC3)c1ccco1", "hERG current change (%, negative = inhibition) at 10uM": -4.5},
      {"smiles": "Clc1ccc2c(c1)C(c1ccccc1Cl)=NCc1nnc(N3CCN(CCOc4ccccc4)CC3)n1-2.O=C(O)/C=C/C(=O)O", "hERG current change (%, negative = inhibition) at 10uM": -72.7},
      {"smiles": "CCN1CCN(c2nnc(-c3ccccc3)c3ccccc23)CC1", "hERG current change (%, negative = inhibition) at 10uM": -36.8},
      {"smiles": "CCOc1nc2cnccc2n(CC(=O)Nc2ccccc2C(=O)OC)c1=O", "hERG current change (%, negative = inhibition) at 10uM": -1.11},
      {"smiles": "CC1CCCC(C)N1C(=O)Cn1cc(C#N)c2ccccc21", "note": "(stereo not drawn)", "hERG current change (%, negative = inhibition) at 10uM": 9.8},
      {"smiles": "Cc1cc(OCCN2CCC(Cc3ccccc3)CC2)ccc1[N+](=O)[O-].O=C(O)C(=O)O", "hERG current change (%, negative = inhibition) at 10uM": -79.1},
      {"smiles": "O=C(NCCO)c1ccc2[nH]c3ccccc3c2c1", "hERG current change (%, negative = inhibition) at 10uM": 9.18},
      {"smiles": "COC1CCN(Cc2cn(Cc3ccccc3)nc2-c2cc3ccccc3o2)CC1", "hERG current change (%, negative = inhibition) at 10uM": -71.9},
      {"smiles": "COc1cc(CNCCc2ccccc2)ccc1OCc1ccc(Cl)nc1.Cl", "hERG current change (%, negative = inhibition) at 10uM": -39.5},
      {"smiles": "COc1ccc2oc(C(=O)N(C)Cc3ccc4c(c3)OCCO4)c(C)c2c1", "hERG current change (%, negative = inhibition) at 10uM": -10.5},
      {"smiles": "Cc1cc(NC(=O)CSCC(=O)N(C)Cc2ccc(Cl)c(Cl)c2)no1", "hERG current change (%, negative = inhibition) at 10uM": -9.94},
      {"smiles": "CC1Cc2ccccc2N1C(=O)COC(=O)C1(c2ccccc2F)CCCC1", "note": "(stereo not drawn)", "hERG current change (%, negative = inhibition) at 10uM": -5.21},
      {"smiles": "Cc1cc(NC(=O)c2cc([N+](=O)[O-])ccc2Cl)no1", "hERG current change (%, negative = inhibition) at 10uM": 8.65},
      {"smiles": "COc1cc(CO)ccc1Oc1nc2ccccc2n2cnnc12", "hERG current change (%, negative = inhibition) at 10uM": 10.7},
      {"smiles": "CC1=C(C(=O)OCc2ccccc2)C(c2ccccc2[N+](=O)[O-])NC(=O)N1C", "note": "(stereo not drawn)", "hERG current change (%, negative = inhibition) at 10uM": 1.71},
      {"smiles": "CCOc1ccccc1NC(=O)C(NCCN(C)C)c1ccccc1.O=C(O)C(=O)O", "note": "(stereo not drawn)", "hERG current change (%, negative = inhibition) at 10uM": -76.4},
      {"smiles": "CCc1ccc(Nc2n[n+](-c3ccccc3)c(-c3ccc(OCc4ccccc4)cc3)s2)cc1.[Cl-]", "hERG current change (%, negative = inhibition) at 10uM": -45.2},
      {"smiles": "O=C(COc1ccc(Cl)cc1)N1CCN(Cc2ccc3c(c2)OCO3)CC1", "hERG current change (%, negative = inhibition) at 10uM": -52.6},
      {"smiles": "Clc1ccc(OCCn2ccnc2)c(Cl)c1", "hERG current change (%, negative = inhibition) at 10uM": -18.9},
      {"smiles": "CNC(=O)c1c2c(nc3ccc(Br)cc13)CCCC2", "hERG current change (%, negative = inhibition) at 10uM": 1.9},
      {"smiles": "O=C(NC(=S)NCC1CCCO1)c1cccc([N+](=O)[O-])c1", "note": "(stereo not drawn)", "hERG current change (%, negative = inhibition) at 10uM": 2.05},
      {"smiles": "COc1ccc2c(c1)c(=O)oc1c(C)c(OCc3cc(C(=O)O)oc3C)ccc12", "hERG current change (%, negative = inhibition) at 10uM": 22.5},
      {"smiles": "CCc1nc(SCC(=O)N2CCC(C)CC2)c2c(=O)n(C)c(=O)n(C)c2n1", "hERG current change (%, negative = inhibition) at 10uM": -11.6},
      {"smiles": "CCN(CC)S(=O)(=O)c1cccc(-c2n[nH]c(=S)n2CC(C)C)c1", "hERG current change (%, negative = inhibition) at 10uM": 6.22},
      {"smiles": "COc1ccc(C2C=C(c3cccs3)Nc3nc(CCCO)nn32)cc1", "note": "(stereo not drawn)", "hERG current change (%, negative = inhibition) at 10uM": -57.9},
      {"smiles": "COCCN1CCN(C(=O)c2ccc3oc(CCc4ccccc4)nc3c2)CC1", "hERG current change (%, negative = inhibition) at 10uM": -30.1},
      {"smiles": "Cc1ccc(NC(=O)N2CCCCC2)cc1NC(=O)N1CCCCC1", "hERG current change (%, negative = inhibition) at 10uM": 16.5},
      {"smiles": "Cc1cnc(NC(=O)c2ccco2)s1", "hERG current change (%, negative = inhibition) at 10uM": 13.9},
      {"smiles": "COc1ccc(C(=O)Nc2sc3c(c2C(=O)O)CC(C)(C)OC3)cc1", "hERG current change (%, negative = inhibition) at 10uM": -2.18}
    ]}
  ]
}
